Binding signal data for 112 sequences are collected here from publication PMC5836133, “The intracellular immune receptor Rx1 regulates the DNA-binding activity of a Golden2-like transcription factor”.

Whole data set: some 16,000 sequences, median “e-score” near -0.044, cut for the highest 2% near 0.38. The list comes from a sample in which the highest values are over-represented; it also holds similar and randomly drawn sequences.

The test has as its target T1, GST-NbGlk1(82-244) (Nicotiana benthamiana).
T1 chain: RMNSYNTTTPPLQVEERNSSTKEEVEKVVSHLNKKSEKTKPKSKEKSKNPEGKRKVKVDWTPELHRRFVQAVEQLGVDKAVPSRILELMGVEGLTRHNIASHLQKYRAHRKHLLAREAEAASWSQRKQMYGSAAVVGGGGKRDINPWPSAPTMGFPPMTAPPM
The test is described as follows: protein-binding microarray; NbGlk1 is a Golden2-like transcription factor of Nicotiana benthamiana; high values mean tight binding. Conditions: protein: recombinant; tags: GST (pTH6838); dsDNA, one strand shown.
For the sequence AGCGCAAT, the binding signal is 0.303 ± 0.0261 E-score. For the sequence ATCTCGGA, the binding signal was 0.36 ± 0.00407 E-score. With ATATTCTG, the binding signal is 0.342 ± 0.04 E-score. With AAATCTCG the figure was 0.4626 ± 0.00233 E-score; with AGGGATAT, 0.353 ± 0.00472 E-score; with AATTCTCA, 0.243 ± 0.0881 E-score. For the sequence ATCAGTAA, the binding signal worked out at 0.214 ± 0.0917 E-score.

On to ATCTCGAA, for which the binding signal stood at 0.367 ± 0.06 E-score. For the sequence AAATCGCC, the binding signal is 0.322 ± 0.0236 E-score. The result for ATATATTC reads 0.281 ± 0.0514 E-score. Turning to ATCTAAGA, the binding signal is 0.26 ± 0.0102 E-score.

In the case of AATCTGCA, the binding signal amounted to 0.414 ± 0.00858 E-score. Take AATCTATC: the binding signal worked out at 0.366 ± 0.0334 E-score. With AGGATCTC the figure was 0.402 ± 0.0113 E-score; with ATATATCG, 0.276 ± 0.0574 E-score; with AATCCCAC, 0.318 ± 0.0378 E-score. With ATATTGTC the figure was 0.261 ± 0.0163 E-score. AAATCAGG: the binding signal came to 0.365 ± 0.0118 E-score.

Regarding AATCTAAA, the binding signal came to 0.403 ± 0.0351 E-score.

For the sequence AAAATCGG, the binding signal is 0.363 ± 0.0144 E-score.

Regarding AAATCCAG, the binding signal was 0.413 ± 0.0172 E-score. Turning to ATGATTCC, the binding signal came to 0.306 ± 0.0505 E-score. With ATATCGTA the figure was 0.364 ± 0.049 E-score; with AGATCCGC, 0.34 ± 0.0528 E-score; with ATATCTAG, 0.392 ± 0.0205 E-score. For the sequence CAGAATTC, the binding signal was 0.234 ± 0.013 E-score. Take AGGATTCC: the binding signal turned out to be 0.448 ± 0.00523 E-score. The result for AGAGATCT reads 0.411 ± 0.0152 E-score.

For ATTCCTAG, the binding signal amounted to 0.202 ± 0.0268 E-score. The result for AACGGAAT reads 0.285 ± 0.0635 E-score; that for CAAATATA, 0.245 ± 0.00998 E-score. On to AATCCATT, for which the binding signal stood at 0.38 ± 0.039 E-score.

In the case of AATATTCC, the binding signal stood at 0.341 ± 0.0191 E-score. The result for ATCCAGGA reads 0.328 ± 0.0422 E-score; that for AGGATCTA, 0.314 ± 0.04 E-score; that for ATTCGCTC, 0.231 ± 0.0553 E-score.

For AAGATTTA, the binding signal is 0.333 ± 0.0668 E-score.

Turning to ATATATAC, the binding signal came out at 0.227 ± 0.00145 E-score.

As for ATCCTCAT, the binding signal is 0.212 ± 0.0808 E-score. Turning to ATTCTCGA, the binding signal came out at 0.308 ± 0.0153 E-score. The result for AATATCAA reads 0.322 ± 0.0489 E-score; that for ATCTTTGG, 0.304 ± 0.0128 E-score; that for AGGTAATC, 0.416 ± 0.00105 E-score. The result for AACGCGAT reads 0.341 ± 0.0519 E-score; that for ACGAAGAT, 0.31 ± 0.00598 E-score.

Take AGATCCAC: the binding signal is 0.287 ± 0.0119 E-score.

As to ATATCGTG, the binding signal amounted to 0.348 ± 0.0162 E-score.

In the case of AATCAGAT, the binding signal is 0.341 ± 0.0502 E-score. As to AATTCCCC, the binding signal amounted to 0.225 ± 0.0402 E-score. With AGGGTAAT the figure was 0.262 ± 0.0657 E-score; with ACGTAATA, 0.285 ± 0.0122 E-score; with AGATTACG, 0.484 ± 0.00516 E-score.

For ATGGCAAT, the binding signal came to 0.237 ± 0.0667 E-score.

Turning to ACGTGATC, the binding signal stood at 0.232 ± 0.0142 E-score. On to CAAATTCA, for which the binding signal stood at 0.203 ± 0.0475 E-score. The result for AAGATCTA reads 0.356 ± 0.00732 E-score; that for AGAATCAG, 0.39 ± 0.0152 E-score.

In the case of AGGGGATC, the binding signal worked out at 0.316 ± 0.0502 E-score.

As to AGATTCGA, the binding signal was 0.389 ± 0.00837 E-score.

Consider ATTGCGAG, for which the binding signal was found to be 0.24 ± 0.0521 E-score.

For the sequence ATTTCCGC, the binding signal is 0.333 ± 0.0224 E-score. CAAATCTA: the binding signal was determined as 0.412 ± 0.0148 E-score. The result for ATGCGTAA reads 0.21 ± 0.0884 E-score. On to ATAATCTC, for which the binding signal was found to be 0.346 ± 0.064 E-score. Take ATTCTTCC: the binding signal worked out at 0.221 ± 0.0993 E-score. With AATCATGA the figure was 0.254 ± 0.0429 E-score.

AATCAAAC: the binding signal was 0.25 ± 0.0482 E-score. Turning to CAATCTTA, the binding signal came to 0.304 ± 0.0126 E-score. Turning to AAAATACG, the binding signal stood at 0.286 ± 0.0671 E-score.

On to ATCGAAAT, for which the binding signal stood at 0.387 ± 0.0408 E-score.

Regarding AATCTAAG, the binding signal is 0.402 ± 0.0258 E-score. The result for AGAATATG reads 0.253 ± 0.0505 E-score; that for ATCGGGAA, 0.276 ± 0.0291 E-score.

Take ATCTGTCG: the binding signal stood at 0.268 ± 0.0941 E-score. With ATTCGTAA, the binding signal stood at 0.208 ± 0.00392 E-score. The result for AATTTATA reads 0.264 ± 0.104 E-score; that for ATATGCTA, 0.224 ± 0.0529 E-score; that for ATTTCTCA, 0.248 ± 0.108 E-score. With ATCTCTGC the figure was 0.311 ± 0.0301 E-score; with ATTACCGC, 0.289 ± 0.0145 E-score; with ATGAAATC, 0.4523 ± 0.00241 E-score. In the case of ATATAACA, the binding signal was 0.214 ± 0.0677 E-score. The result for CAGATCCG reads 0.266 ± 0.0152 E-score; that for ATTTTGCG, 0.293 ± 0.0239 E-score; that for ATTTCTTG, 0.258 ± 0.105 E-score. As to ATATATAT, the binding signal was determined as 0.244 ± 0.0459 E-score. With ACGAGAAT the figure was 0.31 ± 0.0433 E-score; with AGGATTGC, 0.45 ± 0.0104 E-score. With ATCCCCGC the figure was 0.2 ± 0.0376 E-score; with AATCTAGA, 0.452 ± 0.018 E-score. As for AGATCTTG, the binding signal is 0.373 ± 0.0461 E-score. The result for CAAATCGA reads 0.28 ± 0.0483 E-score; that for ACGGAATC, 0.453 ± 0.0108 E-score; that for ATGGATTC, 0.425 ± 0.0111 E-score. Regarding ATCTCATC, the binding signal turned out to be 0.312 ± 0.051 E-score.

AAATTCGG: the binding signal came to 0.227 ± 0.0723 E-score. With ACAGAATA the figure was 0.257 ± 0.0299 E-score.

As to ATATTGAA, the binding signal worked out at 0.203 ± 0.00588 E-score.

As to AAATTCGA, the binding signal was 0.219 ± 0.058 E-score.

For the sequence ATCGCATG, the binding signal amounted to 0.29 ± 0.0714 E-score. The result for CAGATCGG reads 0.215 ± 0.0844 E-score. As to AAAATCGT, the binding signal worked out at 0.39 ± 0.0061 E-score. The result for ATAGTAGA reads 0.201 ± 0.11 E-score; that for AATCAAGC, 0.22 ± 0.0411 E-score; that for ACTTAGAT, 0.257 ± 0.118 E-score.

Turning to AATCCGCA, the binding signal was determined as 0.395 ± 0.0273 E-score. Consider ATCCTGGC, for which the binding signal turned out to be 0.244 ± 0.119 E-score.

For the sequence CACAATCA, the binding signal worked out at 0.27 ± 0.109 E-score. The result for AAGTAGAT reads 0.216 ± 0.0697 E-score; that for ATATATGG, 0.224 ± 0.0844 E-score; that for ATTACACC, 0.334 ± 0.0466 E-score. The result for AAGATCCG reads 0.332 ± 0.0135 E-score.
